Test results taken from PubChem BioAssay AID504334 (NMMLSC, 2011).
Where “and” joins values, the source holds several entries; their conditions need not be identical. Identical values can stand only once.

Test: yeast AGP1-GFP fluorescence change, single-dose confirmation – cell-based, flow cytometry, S. cerevisiae, cherry pick set 3 (AID 504334);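 also: median GFP fluorescence per well by flow cytometry over the all cells gate; ratio of sample to mean DMSO control signal so DMSO = 100% not 0%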
Conditions: S. cerevisiae AGP1-GFP strain, 3 h, at 10 µM, active compounds read high;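 active = response relative to DMSO over 150%; inconclusive = yeast strain with under 70 recorded events; inactive = the rest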

Percent response vs DMSO, inactive:
COc1ccc(-c2cc(C(F)(F)F)nc(S(C)(=O)=O)n2)cc1OC 106% and 113%
O=c1cc(C(F)(F)F)[nH]c2c(OC(F)(F)F)cccc12 99.4%
Cc1cc(C)c2ccc(N)nc2c1O 101%
Nc1cccc2c1C(=O)c1ccc(Cl)cc1C2=O 102%
Oc1c(I)cc(Cl)c2cccnc12 100%
O=C(O)c1ccc(C=NNC(=O)c2cccc3ccccc23)cc1 107%
CS(=O)(=O)Oc1ccc(Br)c2cccnc12 96.4%
COc1cc(=O)n(C)c2c(O)cccc12 98.1%
Cc1cccc(Nc2cc(=O)[nH]c(=O)[nH]2)c1 96.8%
COc1cccc(OCc2cc(C(=O)N3CCN(C)C(c4ccccc4)C3)no2)c1 (centres undefined) 101%
Cc1ccc(Nc2nc(N)[nH]c(=O)c2N=O)cc1 101%
CC1=CN2C(=N)/C(=C/c3ccc(C)o3)C(=O)N=C2S1 98.1%
COCCCNc1nc(N)c([N+](=O)[O-])c(Nc2ccccc2OC)n1 103%
COc1ccccc1Nc1nc(NCC(C)C)nc(N)c1[N+](=O)[O-] 101%
Cc1cccc(Nc2cc(=O)[nH]c(=O)[nH]2)c1C 99.4%
Cn1c(=O)c2c(n3cnnc13)-c1ccccc1CC21CCCC1 104%
COc1ccc(OC)c2c(=O)cc(C(=O)O)[nH]c12 102%
Cn1c(NCCCO)nc2c(c1=O)C1(CCCCC1)Cc1ccccc1-2 104%
COc1ccc(Nc2nc(NN)nc(C)c2[N+](=O)[O-])cc1 94.1%
Oc1ccc(F)c2cccnc12 102%
CC1=CN2C(=N)/C(=C/c3ccco3)C(=O)N=C2S1 97.1%
COCCCNc1nc(N)c([N+](=O)[O-])c(Nc2cc(OC)ccc2OC)n1 100%
CCCOCc1ccc(O)c2ncccc12 99.8%
Cc1ccc(Nc2cc(=O)[nH]c(=O)[nH]2)cc1Cl 102%
C/C(=C\C(=O)c1ccc(Cl)cc1)Nc1ccc(Br)cc1 99.8%
COc1ccccc1-c1cc(C(F)(F)F)nc(S(=O)(=O)CCCC(=O)NC(C)C)n1 104% and 99.8%
Nc1c(O)ccc2c1C(=O)c1ccccc1C2=O 110%
CSc1ccccc1OCc1cc(C(=O)N2CCN(C)C(c3ccccc3)C2)no1 (centres undefined) 101%
NC(=O)c1ccnc2c(O)cccc12 100%
COC(=O)COc1c(Cl)cc(Cl)c2ccc(C)nc12 105%
Cc1nc(Nc2ccc(Br)cc2Br)c([N+](=O)[O-])c(=O)[nH]1 95.4%
CCN(CC)C(=O)Oc1cc(=O)n(C)c2ccccc12 100%
Nc1[nH]c(=O)nc(Nc2ccccc2)c1N=O 101%
Cc1cn2c(N)c(C=C3C=C(Cl)C(=O)C(Cl)=C3)c(=O)nc2s1 101%
CC(=O)Nn1cnc2c(c1=O)C1(CCCC1)Cc1ccccc1-2 99.1%
COc1ccccc1Nc1nc(NCCO)nc(N)c1[N+](=O)[O-] 99.1%
OCc1ccnc2c(O)cccc12 100%
O=C(Nc1ccccc1)ON=C1c2ccccc2-c2ccccc21 97.8%
CCCC(=O)Nn1cnc2c(c1=O)C1(CCCCC1)Cc1ccccc1-2 102%
